An excerpt weighted towards active compounds, which were near 7.8% of everything screened.
NOMO-1 viab: STK33 inhibitor candidate reducing NOMO-1 cell viability. NOMO-1 AML viability, CellTiter-Glo luminescence, 72 h. inhibition, % (no concentration beside the values). 7.5% of 37,000 active. AID 2330; in the data active = inhibition above about 80%
MITF inh: MITF inhibition | 0.28% of 37,000 active | TRPM1 promoter luciferase, luminescence, 24 h | inhibition, % (test concentration not listed) | AID 2240; in the data active = inhibition above about 85%;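 note: human melanocyte line stably carrying TRPM1 promoter luciferase reporter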
Shh pathway inh: blocks Sonic Hedgehog signaling. 2.1% of 22,000 active. inhibition, % (test concentration not listed). Shh-LIGHT2 Gli-luciferase reporter, 30 h;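 active = mean inhibition across valid replicates above about 65%, limit read from the data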;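 note: pathway switched on by Shh-conditioned medium diluted 1 in 25 in low serum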
PD-1 reverse act: reversal of PD-1 mediated T-cell inhibition | primary human CD4 T cells, PD-L1 beads, CellTiter-Glo 96 h | 29,000 tested, under 10 active | activation, % (no concentration beside the values) | AID 2316; call rule not given here;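 note: 0% = median vehicle wells and 100% = positive control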
Starred values were filed as active, the others as inactive; u = inconclusive; x = not tested or not shown.

SMILES	NOMO-1 viab	MITF inh	Shh pathway inh	PD-1 reverse act
COC(=O)COc1ccc(NC(=O)c2ccc([N+](=O)[O-])c(C)c2)cc1	117.6*	-1.6	x	x
CC1(C)CC[C@]2(C(=O)O)CC[C@]3(C)C(=CCC4[C@@]5(C)CC[C@H](O[C@@H]6O[C@H](C(=O)O)[C@@H](O[C@@H]7OC[C@@H](O)[C@H](O)[C@H]7O)[C@H](O)[C@H]6O)C(C)(C)C5CC[C@]43C)C2C1 (some centres not stated)	116.3*	12.9	105.0*	-9.2
COC(=O)C[C@H]1C(C)(C)C2(Cl)O[C@@]34CC2C(=O)[C@]1(C)C3CC[C@]1(C)C4=CC(=O)O[C@H]1c1ccoc1 (some centres not stated)	100.6*	7.9	8.0	x
C[C@@H]1CN([C@H](C)CO)C(=O)Cc2cc(NC(=O)Nc3ccc(C(F)(F)F)cc3)ccc2O[C@@H]1CN(C)S(=O)(=O)c1ccc(F)cc1	89.5*	11.7	17.6	-0.9
C[C@H](CO)N1C[C@H](C)[C@H](CN(C)C(=O)Nc2cccc3ccccc23)Oc2ccc(NC(=O)Nc3ccc(C(F)(F)F)cc3)cc2C1=O	114.2*	42.9	21.0	-2.7
Cc1ccc(S(=O)(=O)Nc2ccc3c(c2)C(=O)N([C@H](C)CO)C[C@@H](C)[C@H](CN(C)Cc2ccc(-c4ccccc4)cc2)O3)cc1	110.9*	16.0	-17.4	-2.3
Cn1nnnc1SCC(=O)Nc1ncccn1	13.5	-0.8	x	2.4
CC(C)OC(=O)c1cc(N)c2c(-c3ccc(F)cc3)c(-c3cccs3)sc2n1	42.6	-8.8	-5.3	-6.9
CC(=O)Nc1ccc(NS(=O)(=O)c2ccc(C)cc2[N+](=O)[O-])cc1	21.4	6.8	x	0.1
COC(=O)c1cc(NC(=O)CSc2nnc(N)s2)ccc1Cl	109.8*	-16.6	x	-1.5
C[C@H](CO)N1C[C@H](C)[C@@H](CN(C)S(=O)(=O)c2ccc(Cl)cc2)Oc2c(NC(=O)c3ccncc3)cccc2C1=O	16.1	-14.5	-1.4	0.1
COc1ccc(C[C@H](N)C(=O)N[C@@H]2[C@@H](CO)OC(n3cnc4c(N(C)C)ncnc43)[C@@H]2O)cc1 (some centres not stated)	108.2*	106.4*	93.3*	x
O=C(OCCO)c1cccc2c1-c1ccccc1C2=O	25.7	-10.0	-38.2	0.0
COC(=O)COc1cccc(NC(=O)c2ccccc2-c2ccccc2C(=O)O)c1	-4.2	0.3	x	3.1
C[C@@H]1CCCCO[C@@H](CN(C)Cc2ccc(C(=O)Nc3ccccc3N)cc2)[C@@H](C)CN([C@H](C)CO)C(=O)c2cc(NS(=O)(=O)c3cccs3)ccc2O1	138.5*	15.4	x	-0.2
COc1ccc(N2C(=O)CC(c3cn(Cc4ccccc4)c4ccccc34)C2=O)cc1 (configuration not stated)	17.5	40.3	38.7	0.1
Cc1nnc(NC(C)C)s1	-6.2	8.3	0.8	0.6
CCN(CC)C(=S)Sc1ncnc2sc3c(c12)CCCC3	125.4*	14.9	90.0*	-3.3
C[C@@H]1CN([C@H](C)CO)C(=O)c2cccc(NC(=O)CCCCCC(=O)Nc3ccccc3N)c2O[C@H]1CN(C)Cc1ccc2c(c1)OCO2	122.5*	48.4	x	-0.2
CC(C)NC(=O)N(C)C[C@@H]1Oc2c(NC(=O)Nc3ccc(C(F)(F)F)cc3)cccc2C(=O)N([C@@H](C)CO)C[C@H]1C	14.7	7.5	u	x
COc1ccc(NC(=O)Nc2cccc3c2O[C@@H](CN(C)Cc2ccc4c(c2)OCO4)[C@@H](C)CN([C@H](C)CO)C3=O)cc1	89.2*	0.3	-20.8	0.5
N#CNC(=NC1CCCCC1)NC1CCCCC1	3.6	-6.0	-5.8	-0.3
C[C@@H]1CN([C@H](C)CO)C(=O)c2cc(NS(=O)(=O)c3ccc(F)cc3)ccc2O[C@@H]1CN(C)Cc1ccccc1	-11.5	1.8	6.5	-0.1
COc1ccc(S(=O)(=O)Nc2cccc3c2O[C@H](CN(C)Cc2ccc(C(=O)Nc4ccccc4N)cc2)[C@@H](C)CN([C@@H](C)CO)C3=O)cc1	128.8*	41.4	x	-2.0
COC(=O)COc1cc(Cl)c(C2NC(=S)NC(c3ccccc3)=C2C(C)=O)cc1OC (configuration not stated)	117.2*	15.8	x	x
SMILES	NOMO-1 viab	MITF inh	Shh pathway inh	PD-1 reverse act
Cc1cc(C)c(C2=NON3N(C(=O)c4cccs4)c4ccccc4N23)c(C)c1	27.9	-5.0	x	-0.8
C=C1C(=O)O[C@@H]2C[C@@]3(C)CC(=O)C=C(C)C3C[C@H]12 (some centres not stated)	119.5*	0.7	50.6	-6.4
C=C(C)C(=O)O[C@@H]1C2=C(C)C(=O)OC2(O)CC23OC2CC[C@H](C)[C@@]13C (some centres not stated)	23.5	-0.9	5.5	0.4
O=C1C(Cc2ccc(-c3nn[nH]n3)cc2)=C(c2ccccc2)S(=O)(=O)c2ccccc21	43.3	13.9	106.7*	3.2
C[C@@H]1CN([C@@H](C)CO)C(=O)c2cccc(NC(=O)c3ccc(-c4nccs4)cc3)c2O[C@@H]1CN(C)Cc1ccc(-c2ccccc2)cc1	56.7	-5.4	32.1	-4.9
CN1C=C(c2ccccc2)N(c2ccccc2)C1	10.6	-0.8	-38.2	1.1

High-throughput results: PubChem, Broad Institute
